# Data reported in ChEMBL document CHEMBL3988442, “University of Dundee, Small-Polar-MMV Screening Library” (2021).
# Hit rate of the full screen: of about 48,000 compounds, about 13,000 (27%) showed an effect of 50% or more. Some of the results follow.
# System: Wolbachia pipientis
# Test: Anti-Wolbachia Cell-Based Screen
# Format: functional
# Design: scale not given: in the data most compounds retested in dose-response had high values
# Settings: 5 µM
row,Compound,Percent Effect [%]
1,COC(=O)c1cccc(C(=O)N(C)Cc2cccc(O)c2)c1,112.7
2,CC(C)NC(=O)C[C@@H]1CCNC[C@@H]1Cc1cc(-c2ccccn2)on1,-9.264
3,Cc1cc(CNC(=O)[C@H]2CCCCN2C(=O)OC(C)(C)C)on1,-34.39
4,CN(C)C(=O)c1cn[nH]c1C1CCCN1Cc1nccn1C.O=CO (centres undefined),83.24
5,Cc1nc2sccn2c1C(=O)N1CCc2c(nc(N(C)C)[nH]c2=O)C1,14.79
6,Cc1cc(C)nc(N2CCc3ccc(OC(F)F)cc3C2)n1,7.415
7,COc1ccc(CNc2cc(-c3nc(C)no3)ccn2)c(OC)c1,-6.518
8,CCCOc1ccc(Cl)cc1CNc1ncnc2oc(C)nc12,-1.031
9,N#Cc1ccnc(N2CCN(CC(O)c3ccc(F)c(F)c3)CC2)c1 (centres undefined),-18.53
10,CC(C)N1C[C@@H]2CN(C(=O)NCc3ccccc3)CCC[C@]2(C(=O)O)C1.O=C(O)C(F)(F)F,-4.508
11,CNC(=O)[C@@]12CCO[C@@H]1CCN(S(=O)(=O)c1ccccc1F)C2,-14.92
12,CCc1cnc(CNC(=O)N2CCCC(C(=O)NC)C2)s1 (centres undefined),-0.4435
13,CS(=O)(=O)CCn1ccc(NCc2ccc(C#N)cc2)n1,4.656
14,CCOc1cccc(COC(=O)c2cscn2)n1,-4.907
15,Cc1ccc(CNC(=O)C2CCN(C(=O)C(C)C)CC2)n1C,-14.75
16,Cc1ccc(N2CCCC(N3CCC(N(C)C)CC3)C2=O)cc1 (centres undefined),3.726
17,CC(=O)Nc1ccc(CN2CCOC2=O)cc1,-1.092
18,CC(C)(C)c1noc(CCCC(=O)N2CCCC(c3ccn[nH]3)C2)n1 (centres undefined),-11.26
19,Cc1cc(C)c(CNC(=O)C2CCCN(c3cnccn3)C2)c(=O)[nH]1 (centres undefined),0.7586
20,CN1[C@@H](C(=O)NCC2CC2)C[C@H]2CN(Cc3ccsc3)C[C@H]21.O=C(O)C(F)(F)F.O=C(O)C(F)(F)F,106.3
21,CCn1c(CN2CCCC2)nnc1C1CCN(Cc2ccncc2)CC1,-5.506
22,Cc1nc(CN2CCCC2C(=O)OCc2ccccc2)oc1C (centres undefined),2.818
23,Cc1cc(NC(=O)CN2CCCC2c2noc(C3CC3)n2)no1 (centres undefined),3.572
24,CC(c1cccc(F)c1)N1CCN(Cc2nccn2C)CC1 (centres undefined),119.5
25,CN1CC(c2ccccc2)CC12CCN(C(=O)c1ccc(Cl)cc1)CC2 (centres undefined),-14.14

row,Compound,Percent Effect [%]
1,Cc1ccccc1CSc1nc(N)cc(N2CCCC(O)C2)n1 (centres undefined),-23.5
2,O=C(O)C(F)(F)F.O=C(c1ccco1)N1C[C@@H]2[C@@H](C1)OCC(=O)N2Cc1cccnc1,-32.49
3,CC(C)N(CCO)C(=O)C1CCC(=O)N(CCc2cccc(F)c2)C1 (centres undefined),8.608
4,CC(=O)N1CCc2ncc(CNC(=O)C3CCC3)n2CC1,106.1
5,CS(=O)(=O)N1CCOCC12CCN(Cc1ccc(F)cc1)CC2.O=C(O)C(F)(F)F,90.38
6,CN(C)C(=O)COCC1CN(S(C)(=O)=O)Cc2ncn(C)c21.O=C(O)C(F)(F)F (centres undefined),94.11
7,Cc1cnn(CCCNC(=O)NC2CCN(CC(F)(F)F)C2=O)c1 (centres undefined),-8.389
8,CNc1ccc(CC2CCCN(C(=O)c3cccc(C)n3)C2)nn1 (centres undefined),125.2
9,c1ccc(-c2noc(CCCN3CCCC3Cn3cncn3)n2)cc1 (centres undefined),100.9
10,CC(=O)c1ccc(N2CCC3(CC2)CC(=O)N(C)C3)nc1,9.989
11,COC(=O)N1CCN(Cc2ccccc2C(C)(C)C#N)CC1,-9.14
12,CCN1CCN(C[C@@H]2CN(c3ncccc3Cl)C[C@@H]2CO)CC1,-1.669
13,Cc1nc(C2CCCN(C(=O)c3cnc(C)s3)C2)no1 (centres undefined),-5.153
14,CCc1cc(C(=O)NCC2CCN(Cc3cccc(C#N)c3)C2)on1 (centres undefined),4.535
15,Cc1ccsc1C(=O)Nc1ccc(N2CCC(O)CC2)c(C#N)c1,-13.01
16,CN(C)S(=O)(=O)N1C[C@@H]2CC[C@H](C1)N(Cc1cccc(C#N)c1)C2,-14.1
17,OC1(Cn2ccc3ncccc32)CCN(Cc2cccnc2)CC1,93.84
18,OC(CN1CCC(c2ccn[nH]2)CC1)c1ccc(F)cc1F (centres undefined),102.6
19,COC(=O)c1ccc(/C=C/c2ncc(C(=O)O)s2)cc1,5.854
20,CN(Cc1cccc(C(F)(F)F)c1)Cc1nc(-c2cnccn2)no1,-14.23
21,CC(C)NC(=O)c1n[nH]c(-n2cnnc2)n1,-2.794
22,Cc1ccc(S(=O)(=O)N(C)CC(N)=O)c(Cl)c1,2.18
23,CC1CCN(S(=O)(=O)N2CCc3sccc3C2)CC1,3.018
24,CCN1CCC(CC(=O)N[C@H](C(=O)O)c2cccc(F)c2F)CC1,0.01063
